Cell count data for 39 compounds are collected here from the supplement of paper PMC4709259.

The structures appear in SMILES notation. Where a name gives a salt, the structure may show the parent alone. ± gives the standard deviation.

For the test, the system named is Jurkat. The experiment in a line: cell count relative to DMSO control (fraction of control); higher = more cells (less growth inhibition). The note with it: 48 h.
`O=C(c1ccccc1)c1ccc2n1CCC2C(=O)O` (centres undefined) [Ketorolac Tromethamine] (concentration: 25 µM) registered a cell count of 0.934 ± 0.038.
The figure for `COc1cccc2c1C(=O)c1c(O)c3c(c(O)c1C2=O)C[C@@](O)(C(=O)CO)C[C@@H]3O[C@H]1C[C@H](N)[C@H](O)[C@H](C)O1` [Doxorubicin·HCl] (concentration: 250 nM) is 0.234 ± 0.035; for `NC(=O)N[C@@H](CCC(=O)O)C(=O)O` [Carglumic Acid] (concentration: 25 µM) it is 0.806 ± 0.1.
The figure for `CC(C)/N=c1\cc2n(-c3ccc(Cl)cc3)c3ccccc3nc-2cc1Nc1ccc(Cl)cc1` [Clofazimine] (concentration: 2.5 µM) is 0.695 ± 0.066; for `Cn1c(=O)c2nc[nH]c2n(C)c1=O` [Theophylline] (concentration: 25 µM) it is 1.05 ± 0.031.
The figure for `C[C@]12C=CC(=O)C=C1CC[C@@H]1[C@@H]2C(=O)C[C@@]2(C)[C@H]1CC[C@]2(O)C(=O)CO` [Prednisone] (concentration: 25 µM) is 0.689 ± 0.13; for `CCOC(=O)[C@H](CCc1ccccc1)N[C@@H](C)C(=O)N1Cc2cc(OC)c(OC)cc2C[C@H]1C(=O)O` [Moexipril·HCl] (concentration: 25 µM) it is 0.587 ± 0.074; for `O=c1[nH]cnc2c1ncn2[C@H]1CC[C@@H](CO)O1` [Didanosine] (concentration: 25 µM) it is 0.462 ± 0.15.
As for `O=P(O)(O)C(Sc1ccc(Cl)cc1)P(=O)(O)O` [Tiludronate Disodium] (concentration: 25 µM), the cell count amounted to 0.663 ± 0.15.
The figure for `CC(=O)[C@H]1CC[C@H]2[C@@H]3CCC4=CC(=O)CC[C@]4(C)[C@H]3CC[C@]12C` [Progesterone] (concentration: 25 µM) is 0.755 ± 0.052.
The figure for `Cc1ccccc1C(=O)Nc1ccc(C(=O)N2CCCC(O)c3cc(Cl)ccc32)c(C)c1` (centres undefined) [Tolvaptan] (concentration: 25 µM) is 0.95 ± 0.028; for `CCCc1nn(C)c2c(=O)[nH]c(-c3cc(S(=O)(=O)N4CCN(C)CC4)ccc3OCC)nc12` [Sildenafil Citrate] (concentration: 25 µM) it is 0.719 ± 0.22; for `CCOC(=O)[C@H](CCc1ccccc1)N[C@@H](C)C(=O)N1[C@H](C(=O)O)C[C@@H]2CCC[C@@H]21` [Ramipril] (concentration: 25 µM) it is 0.965 ± 0.031.
The figure for `N[C@@H](C(=O)N[C@@H]1C(=O)N2C(C(=O)O)=C(Cl)CS[C@H]12)c1ccccc1` [Cefaclor] (concentration: 25 µM) is 1.03 ± 0.097; for `C[N+](C)(C)CC(=O)O` [Betaine] (concentration: 25 µM) it is 0.449 ± 0.066; for `CC(C)N1CCN(c2ccc(OCC3COC(Cn4cncn4)(c4ccc(Cl)cc4Cl)O3)cc2)CC1` (centres undefined) [Terconazole] (concentration: 25 µM) it is 0.299 ± 0.11.
In the case of `COc1cc(NC(C)CCCN)c2ncccc2c1` (centres undefined) [Primaquine Phosphate] (concentration: 25 µM), the cell count turned out to be 0.742 ± 0.042.
The compound `Clc1ccc2c(c1)C(N1CCNCC1)=Nc1ccccc1O2` [Amoxapine] (concentration: 25 µM) returned a cell count of 0.538 ± 0.073.
As to `CCN(CCO)CCCC(C)Nc1ccnc2cc(Cl)ccc12` (centres undefined) [Hydroxychloroquine Sulfate] (concentration: 25 µM), the cell count is 1.03 ± 0.11.
As for `CO[C@H]1/C=C/O[C@@]2(C)Oc3c(C)c(O)c4c(O)c(c(/C=N/N5CCN(C6CCCC6)CC5)c(O)c4c3C2=O)NC(=O)/C(C)=C\C=C\[C@H](C)[C@H](O)[C@@H](C)[C@@H](O)[C@@H](C)[C@H](OC(C)=O)[C@@H]1C` [Rifapentine] (concentration: 25 µM), the cell count was 0.275 ± 0.088.
The figure for `OCCN1CCN(CCCN2c3ccccc3Sc3ccc(C(F)(F)F)cc32)CC1` [Fluphenazine·HCl] (concentration: 2.5 µM) is 0.701 ± 0.079.
The figure for `CNCC[C@H](Oc1cccc2ccccc12)c1cccs1` [Duloxetine·HCl] (concentration: 25 µM) is 0.353 ± 0.073; for `Nc1cc(-c2ccncc2)c[nH]c1=O` [Amrinone] (concentration: 25 µM) it is 0.256 ± 0.064; for `Nc1ccn(C[C@@H](CO)OCP(=O)(O)O)c(=O)n1` [Cidofovir] (concentration: 25 µM) it is 0.593 ± 0.094.
The figure for `C[N+](C)(C)CCOC(N)=O` [Carbachol (Carbamylcholine ) Chloride] (concentration: 25 µM) is 1.13 ± 0.12; for `CCOC(=O)N1CCC(=C2c3ccc(Cl)cc3CCc3cccnc32)CC1` [Loratadine] (concentration: 25 µM) it is 0.367 ± 0.031; for `Nc1nc(/C(=C/CC(=O)O)C(=O)N[C@@H]2C(=O)N3C(C(=O)O)=CCS[C@H]23)cs1` [Ceftibuten] (concentration: 25 µM) it is 1.11 ± 0.031.
Turning to `CC(=O)S[C@@H]1CC2=CC(=O)CC[C@]2(C)[C@H]2CC[C@@]3(C)[C@@H](CC[C@@]34CCC(=O)O4)[C@H]12` [Spironolactone] (concentration: 25 µM), the cell count was 0.455 ± 0.032.
`CCCNC(C)C(=O)Nc1ccccc1C` (centres undefined) [Prilocaine·HCl] (concentration: 25 µM) had a cell count of 0.693 ± 0.13.
In the case of `N[C@@H](Cc1cc(I)c(Oc2ccc(O)c(I)c2)c(I)c1)C(=O)O` [Liothyronine·Na] (concentration: 25 µM), the cell count was 0.648 ± 0.15.
The figure for `Cn1ccnc1S` [Methimazole] (concentration: 25 µM) is 0.842 ± 0.092.
The figure for `C[C@@H]1C[C@H]2[C@@H]3CCC4=CC(=O)C=C[C@]4(C)[C@@]3(F)[C@@H](O)C[C@]2(C)[C@H]1C(=O)CO` [Desoximetasone] (concentration: 25 µM) is 0.764 ± 0.02; for `C=CC[N+]1([C@H]2C[C@H]3[C@@H]4CC[C@H]5C[C@H](O)[C@@H](N6CCOCC6)C[C@]5(C)[C@H]4CC[C@]3(C)[C@H]2OC(C)=O)CCCC1` [Rocuronium Bromide] (concentration: 25 µM) it is 0.337 ± 0.086; for `CN1C2CCCC1CC(NC(=O)c1nn(C)c3ccccc13)C2` (centres undefined) [Granisetron·HCl] (concentration: 25 µM) it is 0.899 ± 0.037.
The figure for `CC[C@@H](CO)NCCN[C@@H](CC)CO` [Ethambutol Dihydrochloride] (concentration: 25 µM) is 0.721 ± 0.18.
The compound `O=P(O)(O)C(O)(Cn1ccnc1)P(=O)(O)O` [Zoledronic Acid Monohydrate] (concentration: 25 µM) returned a cell count of 0.296 ± 0.11.
The compound `CN(C)CC[C@@H](c1ccc(Cl)cc1)c1ccccn1` [Dexchlorpheniramine Maleate] (concentration: 25 µM) gave a cell count of 0.526 ± 0.17.
The figure for `CN(C)CCOC(c1ccc(Cl)cc1)c1ccccn1` (centres undefined) [Carbinoxamine Maleate] (concentration: 25 µM) is 0.735 ± 0.064.
The figure for `C[C@H](CCC(=O)O)[C@H]1CC[C@H]2[C@@H]3[C@@H](O)C[C@@H]4C[C@H](O)CC[C@]4(C)[C@H]3CC[C@]12C` [Ursodiol] (concentration: 25 µM) is 0.718 ± 0.096.
